Measurements published in PubChem BioAssay AID1272365 (Small Molecule Screening Facility, UW Madison, 2018).
Values joined by “and” are separate entries in the source; they are usually repeats but may differ in a detail not shown here. Equal values may be shown once. Among all 430,000 compounds or so, about 2,600 (0.6%) were called active. Shown is part of a subset that was picked to be rich in actives. Unmarked numbers belong to inactive results. Cut-off read from the data, not from the text of the source: active = inhibition mostly above about 37% (no sharp cut-off); inactive = mostly below about 20%.

System: PriA–SSB C-terminal tail interaction (Klebsiella pneumoniae)
Test: inhibitors of Klebsiella pneumoniae PriA binding to SSB C-terminal tail, primary screen, biochemical, AlphaScreen (AID 1272365);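 note: plate controls were negative control peptide for no effect and reference peptide for full effect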
Conditions: AlphaScreen SSBct-PriA binding, biotinylated peptide; at 33 µM, stronger effect = higher value

Question: For `Cc1ccccc1NC(=O)CSc1ccc2nnc(-c3ccccn3)n2n1`, which inhibition is on record?
Answer: Its inhibition is -4.51%.

Question: Which inhibition does the source give for `CSc1ccc(C=NNC(=O)CNc2ccc3ccccc3c2)cc1` here?
Answer: The inhibition was 47.7% (active).

Question: With `O=C(NCc1cccs1)C(=O)Nc1cccc(F)c1` as the compound, how does the inhibition read?
Answer: The inhibition was -15%.

Question: `CCCC(=O)OCC(=O)Nc1cc(Cl)ccc1[N+](=O)[O-]` was tested. Which inhibition did it give?
Answer: Its inhibition is 42.6% (active).

Question: For `O=C(Nc1nccs1)C1CCCN1S(=O)(=O)c1cccc2cccnc12` (stereo not given), which inhibition is on record?
Answer: Its inhibition is -2.31%.

Question: How did the inhibition turn out when `O=C(Nc1cccc(-c2nc3ccccc3s2)c1)c1ccc([N+](=O)[O-])cc1` was run?
Answer: Its inhibition is -2%.

Question: `O=C(Nc1nc(CCC(=O)N2CCN(c3ncccn3)CC2)cs1)NC1CCCCC1` was tested. Which inhibition did it give?
Answer: Its inhibition is -9%.

Question: `Cn1nc(CNS(=O)(=O)/C=C/c2ccccc2)c2c1CCCC2` was tested. Which inhibition did it give?
Answer: The inhibition was -3%.

Question: For `Cc1cc2cc3c(N)[nH]nc3nc2cc1C`, which inhibition is on record?
Answer: Its inhibition is -6.78%.

Question: `Cc1ccc(Cl)cc1-n1ccn(CC#N)c(=O)c1=O` was tested. Which inhibition did it give?
Answer: Its inhibition is -5%.

Question: `O=S(=O)(/C=C/c1ccccc1)N1CCCSCC1CN1CCOCC1` (stereo not given) was tested. Which inhibition did it give?
Answer: Its inhibition is -4%.

Question: With `CC1(C)C(=O)NCCN1C(=O)Cc1ccc2c(c1)OCO2` as the compound, how does the inhibition read?
Answer: The inhibition was -2% and -8%.

Question: For `CC(=O)Nc1ccc(N2C(=O)c3cccc4cccc(c34)C2=O)cc1`, which inhibition is on record?
Answer: Its inhibition is 5%.

Question: How did the inhibition turn out when `O=C(NCCCn1ccnc1)c1cc2c(s1)CCCC2` was run?
Answer: The inhibition was 44.7% (active).

Question: Which inhibition does the source give for `CCOc1ccc(N(CC)S(=O)(=O)c2cccc3nsnc23)cc1` here?
Answer: Its inhibition is 4.13%.

Question: Which inhibition does the source give for `COCCN1CCCc2ccc(NC(=O)c3ccc(OC)cc3)cc21` here?
Answer: Its inhibition is 45%.

Question: Which inhibition does the source give for `O=C(Oc1ccc(C(=S)N2CCOCC2)cc1)c1ccc(F)cc1` here?
Answer: The inhibition was -4.78%.

Question: Which inhibition does the source give for `Cc1c(C(=O)NC(=S)NCc2cccnc2)oc2ccccc12` here?
Answer: The inhibition was -8.37%.

Question: For `O=C(NCCc1ccccc1)NCCC(O)c1ccccc1` (stereo not given), which inhibition is on record?
Answer: Its inhibition is -6%.

Question: With `NC(=O)CSc1ccc2nnc(-c3ccccn3)n2n1` as the compound, how does the inhibition read?
Answer: Its inhibition is 72% (active).

Question: `CCCN1CCCc2cc(CCNS(=O)(=O)c3ccc(NC(C)=O)cc3)ccc21` was tested. Which inhibition did it give?
Answer: The inhibition was 85% (active).

Question: With `Cc1ccc(S(=O)(=O)Nc2c(S(=O)(=O)c3ccccc3)c3nc4ccccc4nc3n2Cc2ccccc2)cc1` as the compound, how does the inhibition read?
Answer: Its inhibition is 34.2%.

Question: How did the inhibition turn out when `CCC(=O)Nc1c(C)nc2scc(C)n2c1=O` was run?
Answer: The inhibition was 13%.

Question: How did the inhibition turn out when `Cc1cc(=O)[nH]c(-n2ncc(C(=O)Nc3ccc(OC(F)(F)F)cc3)c2C)n1` was run?
Answer: Its inhibition is -10%.

Question: How did the inhibition turn out when `C=CCn1c(N=Cc2ccc(OC)cc2)nc2ccccc21` was run?
Answer: The inhibition was 10.8%.

Question: For `CN(C)c1nn(CC(=O)NCc2ccc3c(c2)OCO3)cc1-c1ccc(Cl)cc1`, which inhibition is on record?
Answer: The inhibition was 1%.

Question: For `CNC(=S)NN=C(C)c1cccc(C(F)(F)F)c1`, which inhibition is on record?
Answer: The inhibition was -4.78%.

Question: Which inhibition does the source give for `O=C(NCCc1ccccc1)c1csc(Nc2ccccc2)n1` here?
Answer: Its inhibition is 7%.

Question: Which inhibition does the source give for `Cc1ccc(-n2ncc3c(=O)[nH]c(-n4nc(C)cc4NC(=O)Cc4ccccc4)nc32)cc1` here?
Answer: The inhibition was -5%.

Question: Which inhibition does the source give for `COCCN1CCCc2ccc(NS(=O)(=O)c3ccc(C)c(Cl)c3)cc21` here?
Answer: The inhibition was 54% (active).

Question: For `Cc1ccc(NC(=O)CCc2csc(NC(=O)c3ccc(=O)[nH]c3)n2)cc1Cl`, which inhibition is on record?
Answer: The inhibition was -9%.

Question: `O=C(CSc1nc2c(c(=O)[nH]1)CN(Cc1ccc(F)cc1)CC2)Nc1ccc(F)c(Cl)c1` was tested. Which inhibition did it give?
Answer: Its inhibition is 0%.

Question: `CS(=O)(=O)N1CCC(CNC(=O)c2cc3ccccc3o2)CC1` was tested. Which inhibition did it give?
Answer: Its inhibition is -23%.

Question: For `O=C(Cc1csc(Nc2ccc(OC(F)(F)F)cc2)n1)NCc1ccco1`, which inhibition is on record?
Answer: The inhibition was -4%.

Question: With `O=C1C(=O)N(CN2CCN(C(c3ccccc3)c3ccccc3)CC2)c2ccccc21` as the compound, how does the inhibition read?
Answer: Its inhibition is -1%.

Question: Which inhibition does the source give for `Cn1ccnc1SCC1CCN(C(=O)c2nc3ccccc3s2)CC1` here?
Answer: Its inhibition is 39% (active).

Question: With `O=[N+]([O-])c1cc(C(F)(F)F)ccc1NCCc1ccncc1` as the compound, how does the inhibition read?
Answer: The inhibition was -11.2%.

Question: Which inhibition does the source give for `COc1cc(/C=C2\Oc3cc(OCC(=O)O)ccc3C2=O)cc(OC)c1OC` here?
Answer: Its inhibition is -2%.

Question: Which inhibition does the source give for `CN(c1ccccc1)c1ccc([N+](=O)[O-])c2nonc12` here?
Answer: Its inhibition is 32.9%.

Question: With `COc1ccc2c(c1)C(C)=CC(C)(C)N2C(=O)Nc1ccccc1` as the compound, how does the inhibition read?
Answer: The inhibition was 38.4% (active).

Question: Which inhibition does the source give for `NCCc1csc2nc(-c3cccc(F)c3)nn12` here?
Answer: Its inhibition is 16%.

Question: How did the inhibition turn out when `Cc1ccc(Cn2cc(C(=O)NN)c(=O)c3ccc(F)cc32)cc1` was run?
Answer: The inhibition was -0.06%.

Question: How did the inhibition turn out when `N#C/C(=C\N1CCC(C(N)=O)CC1)C(=O)NCCc1ccccc1` was run?
Answer: The inhibition was -13%.

Question: `CC(=NNC(=O)C(c1ccncc1)N1CCOCC1)c1ccc(Br)cc1` (stereo not given) was tested. Which inhibition did it give?
Answer: The inhibition was 1.79%.

Question: How did the inhibition turn out when `O=S(=O)(NCC1(CO)CC1)c1cccc(Cl)c1` was run?
Answer: The inhibition was -9%.

Question: `Cc1cc(NC(=O)c2ccccc2Cl)n(-c2nc3c(cnn3-c3cccc(C)c3C)c(=O)[nH]2)n1` was tested. Which inhibition did it give?
Answer: Its inhibition is 53% (active).

Question: How did the inhibition turn out when `CC(=O)c1sc(NC(=O)COc2ccc(Cl)cc2)nc1C` was run?
Answer: The inhibition was -10%.

Question: Which inhibition does the source give for `Nc1[nH]nc2nc(-c3ccccn3)ccc12` here?
Answer: Its inhibition is 94.2% (active).

Question: How did the inhibition turn out when `O=C(c1cc(-c2ccco2)nc2ccccc12)N(Cc1nnc(-c2ccc(Cl)cc2)o1)C1CC1` was run?
Answer: Its inhibition is 38.9% (active).

Question: Which inhibition does the source give for `CS(=O)(=O)N1CCC[C@H]1C(=O)Nc1nc(-c2ccccn2)cs1` here?
Answer: Its inhibition is 75% (active).

Question: With `O=C([C@@H]1CC=CCC1)N1CCN(c2ccc(-n3cncn3)nn2)CC1` as the compound, how does the inhibition read?
Answer: The inhibition was -9%.

Question: With `O=C(Nc1ccc2c(c1)OCO2)c1ccc2nccnc2c1` as the compound, how does the inhibition read?
Answer: The inhibition was -19%.

Question: How did the inhibition turn out when `O=C1COc2ccc(C(=O)COC(=O)c3ccccc3Cl)cc2N1` was run?
Answer: Its inhibition is -1.39%.

Question: With `N#Cc1nccnc1N1CCC(CNC(=O)c2cc(=O)c3ccccc3o2)CC1` as the compound, how does the inhibition read?
Answer: Its inhibition is -11%.

Question: How did the inhibition turn out when `Cc1c(C(=O)Nc2nc(-c3ccccn3)cs2)cccc1[N+](=O)[O-]` was run?
Answer: The inhibition was 25.8%.

Question: Which inhibition does the source give for `O=C(CCN1CCOCC1)N1N=C(c2ccccc2)CC1c1cccc([N+](=O)[O-])c1` (stereo not given) here?
Answer: The inhibition was 8%.

Question: How did the inhibition turn out when `Cc1ccc(OCc2nc(C#N)c(N3CCCC3)o2)cc1` was run?
Answer: Its inhibition is -11.1%.

Question: For `COC(=O)c1sccc1S(=O)(=O)NCc1ccc(C(=O)c2ccco2)s1`, which inhibition is on record?
Answer: The inhibition was -24%.

Question: How did the inhibition turn out when `COc1cc(OC)cc(-c2noc(-c3cc(-c4cc(C)ccc4C)n[nH]3)n2)c1` was run?
Answer: The inhibition was -13%.

Question: `Cc1nnc(NC(=O)CSc2nnc(-c3ccccc3C)o2)s1` was tested. Which inhibition did it give?
Answer: The inhibition was 11%.
